# Assay outcomes as filed in PubChem BioAssay.
# rTrxR1 inhibitor = rat TrxR1 inhibition. O89049. recombinant rTrxR1, NADPH fluorescence consumption, selenite substrate. 1% of 390,000 active. Potency, µM (highest dose often 114 µM), for inactives: top-dose activity change, negative = inhibition, usual class: inhibitors. AID 588453; note: potency is the fitted concentration of half-maximal effect; nearly all actives have a fitted effect of over 65% in size
#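 Rat TrxR1 (90 nM in the dispensed reagent) was pre-reduced with 400 uM NADPH for 5 min at room temperature, then incubated with compound for 15 min. After 400 uM selenite was added, NADPH fluorescence (Ex 340/Em 450 nm) was followed for 8 min.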
# GLS inh = inhibitors of human glutaminase (GLS) | O94925 | GLS enzymatic activity, qHTS titration | Potency, µM (top dose mostly 45.5 µM), inactives show at the highest dose activity change, negative = inhibition, usual class: inhibitors | 0.21% of 410,000 active | AID 624170; note: potency is the fitted concentration of half-maximal effect
#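 Assay buffer: 45 mM KH2PO4 pH 8.2, 0.02% Tween-20. hKGA acts on L-glutamine (1 mM solution added); product glutamate is reported by an oxidase/peroxidase Amplex Red coupling, with fluorescence taken at baseline and 30 min.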
# TrxR1 substrate = rat thioredoxin reductase 1 substrate activity; O89049; purified TrxR1 substrate turnover, NADPH consumption readout; Potency, µM (titrated, usually from 114 µM), for the others: top-dose activity change, negative = substrate turnover; 0.01% of 390,000 active; AID 588456; note: potency is the fitted concentration of half-maximal effect; nearly all actives have a fitted effect of over 50% in size
#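 Rat TrxR1, dispensed at 90 nM, was prereduced with 400 uM NADPH (final) for 5 min at ~22 deg C, then incubated with compound 15 min before 400 uM selenite. A first-read NADPH fluorescence drop versus no-compound background flagged substrates.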
# LDHA block = inhibitors of human lactate dehydrogenase A; P00338; 0.15% of 480,000 active; purified LDHA, NADH/diaphorase-resazurin fluorescence; active compounds read low; activity change, % (values are at about 110 or 230 µM); in the data active = activity change below about -30%; inconclusive = mostly about -25% to -30%;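 note: plate controls were DMSO wells for no effect and wells without enzyme for full effect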
#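 Resorufin fluorescence (ex540/em590), read at 0 and 20 min after diaphorase/resazurin addition, reports the NADH left after a 5 min room-temperature reaction of 2 nM human LDH5 with 0.06 mM NADH and 0.2 mM pyruvate.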
# mIDH1 inhibitor = human IDH1 R132H inhibition; IDH1-R132H enzyme, NADPH consumption, diaphorase/resazurin fluorescence; 0.093% of 390,000 active; O75874; Potency, µM (titrated, usually from 76.6 µM), without a hit: at the highest dose activity change, negative = inhibition, actives largely listed as inhibitors; note: potency is the fitted concentration of half-maximal effect; nearly all actives have a fitted effect of over 65% in size
# Target sequence (O75874 whole entry R132H, stated change not applied): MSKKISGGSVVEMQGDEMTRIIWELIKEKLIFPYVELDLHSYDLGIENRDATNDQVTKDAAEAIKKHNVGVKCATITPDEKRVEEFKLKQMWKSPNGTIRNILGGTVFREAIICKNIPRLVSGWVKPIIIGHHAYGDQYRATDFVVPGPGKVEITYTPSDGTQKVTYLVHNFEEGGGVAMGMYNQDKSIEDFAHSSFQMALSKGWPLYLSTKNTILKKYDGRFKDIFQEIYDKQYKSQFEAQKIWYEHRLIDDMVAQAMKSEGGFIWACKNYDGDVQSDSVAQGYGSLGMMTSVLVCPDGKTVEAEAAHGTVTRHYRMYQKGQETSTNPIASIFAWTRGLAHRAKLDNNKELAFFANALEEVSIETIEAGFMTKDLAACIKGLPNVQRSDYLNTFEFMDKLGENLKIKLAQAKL
#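 IDH1-R132H (0.5 ug/mL) preincubated 30 min with compound, then NADPH (0.016 mM) and alpha-KG (2 mM) added; 80 min at RT, pH 7.5. Remaining NADPH coupled via diaphorase/resazurin to fluorescence (540/590 nm); concentration-response curves normalized to no-enzyme control.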
# PKM2 act = PKM2 (human) enzyme activation; 0.34% of 260,000 active; Potency, µM (doses to about 57.5 µM), for the others: top-dose activation, actives largely listed as activators; purified PKM2, Kinase-Glo ATP luminescence, activation; response scale: 0% is enzyme alone, no compound; note: potency is the fitted concentration of half-maximal effect; nearly all actives have a fitted effect of over 55% in size
#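 Kinase-Glo luminescence reports ATP generated from ADP (0.1 mM) and PEP (0.5 mM) by purified hPK-M2 after 1 h at room temperature, pH 7.2 imidazole buffer; intermediate enzyme activity allows detecting inhibitors and activators.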
# * marks the source's active call; other numbers are inactive results; ? = inconclusive; / = no result shown; ! = not active in a repeat; [ ] = dose if it differs, or a comment. Hits are enriched below; roughly 1.4% of the tested compounds scored in any of these assays. Unless noted, calls come from the whole dose curve; as a rule, active = well fitted curve in the direction sought with a large enough effect; inconclusive = small, poorly fitted or top-dose-only effect, or another doubt; inactive = no such curve, though single readings can be large; an effect the other way counts as inactive or inconclusive. Unless noted, % is set by controls: 0 for no effect and ±100 for the full control effect.
SMILES,rTrxR1 inhibitor,GLS inh,TrxR1 substrate,LDHA block,mIDH1 inhibitor,PKM2 act
C[C@H](C(=O)OCO/N=[N+](\[O-])N1CCCC1)c1cccc2ccccc12,18µM*,/,-10%,/,/,/
CCNC(=S)N/N=C(/C)c1ccc(Cl)c(Cl)c1,/,/,/,5,/,/
O=C(c1ccc2c(c1)OCO2)N(Cc1ccccc1)Cc1ccccc1,/,/,/,-9,/,/
O=C(c1ccc(NS(=O)(=O)c2cccs2)cc1)N1CCN(c2ccccc2Cl)CC1,-3%,0%,-8%,-4,0%,6.3µM*
Cc1ccc2[nH]c3c(c2c1)CCCC3,/,/,/,62,/,/
COc1ccc(Cl)cc1C(Nc1cccnc1)c1ccc2cccnc2c1O (stereo not given),4µM*,2%,3%[57.1 µM],3,-7%,19%
O=[N+]([O-])c1cc(S(=O)(=O)N2CCCCCC2)ccc1F,32µM*,6%,-6%,-4,46µM*,10%
Cc1cccc(CS(=O)(=O)c2ncc(Cl)c(C(=O)Nc3nnc(C(C)C)s3)n2)c1,25µM*,0%,-2%,7,5%,/
O=C(Nc1cccc(S(=O)(=O)N2CCCCC2)c1)C1CC(=O)N(C2CCCC2)C1 (stereo not given),/,/,/,-14,/,/
COc1ccc(Cn2c(C)ccc2C)cc1,32µM*,3%,-1%,-3,4%,-3%
Cc1cc(=S)cc(C)n1CCCO,13µM*,/,-12%,0,1%,-1%
O=c1c2c([N+](=O)[O-])cc([N+](=O)[O-])cc2sn1Cc1ccccc1,?,1.8µM*,-11%,-1,2%,/
O=c1cc(CN2CCCc3ccccc32)nc2sccn12,?,-27%,-2%,14,0%,-17%
Cc1cc(C)c(NC(=O)C(C)OC(=O)c2ccc3ccccc3n2)c(C)c1 (stereo not given),/,/,/,7,/,/
COc1ccccc1OC(C(=O)NC1CC1)c1ccccc1 (stereo not given),/,/,/,-30*,/,/
Cc1ccc(NC(=O)/C(=C\c2ccco2)NC(=O)c2ccco2)cc1,?,5%,-4%[57.1 µM],1,11%,/
CCN(Cc1ccncc1)Cc1c(O)ccc2ccccc12,5µM*,-29%,12%[57.1 µM],25,14%,10%
N#C/C(=C\c1ccc([N+](=O)[O-])o1)c1nc2ccccc2[nH]1,2.8µM*,-7%,4%,0,12%,11%
Cc1ccc(S(=O)(=O)N2CCN(C(=O)/C=C/c3ccco3)CC2)cc1,8%[57.1 µM],140%,6%[57.1 µM],-4,4%,2%
O=[N+]([O-])c1cc(Cl)ccc1N1CCN(c2ccccc2O)CC1,23%[57.1 µM],16µM*,8%[57.1 µM],0,5%,-1%
COc1ccc(C(=O)CCS(=O)(=O)c2ccc(C)cc2)cc1OC,2.2µM*,-10%,7%,-4,14%,0%
CCCc1cc(=O)oc2cc(C)c(CN3CCCC3)c(O)c12,-34%,10µM*,6%,1,11%,0%
CCOC(=O)COc1ccc2c(=O)c(Oc3ccccc3OC)coc2c1,/,/,/,-12,/,/
Cc1nc(SC(C)c2cc(F)ccc2F)sc1CC(N)=O (stereo not given),/,/,/,-1,/,/
O=C(/C=C/c1ccco1)NC(=S)Nc1cccc(C(=O)O)c1,40µM*,?,-2%,0,10%,/
SMILES,rTrxR1 inhibitor,GLS inh,TrxR1 substrate,LDHA block,mIDH1 inhibitor,PKM2 act
O=C(O)c1cc(O)ccc1O,38%,0%,238%,4,10%,/
NC(=O)c1sc2nc(-c3ccco3)ccc2c1N,45µM*,24%,7%,5,3%,2%
O=C(OCCNc1ncc(C(F)(F)F)cc1Cl)c1ccc(S(=O)(=O)N2CCOCC2)cc1,11%,0%,7%[57.1 µM],-4,-7%,20µM*
Cc1ccc(NC(=O)c2cc(C3CC3)nc3ccccc23)c(C)c1,/,/,/,0,/,/
CCN1CCN(Cc2ccc(CNC(=O)CC(F)(F)F)cc2)CC1,/,/,/,0,/,/
O=C(c1cc(-c2ccco2)[nH]n1)N1CCN(c2ccc(N3CCOCC3)nn2)CC1,/,/,/,0,/,/
CC1CCN(S(=O)(=O)N2CC=C(c3c[nH]c4ccccc34)CC2)CC1,/,/,/,2,/,/
CC(=O)c1ccc(OCC(=O)N2CCCC2c2ccc3c(c2)OCCCO3)cc1 (stereo not given),14%,-5%,9%[57.1 µM],-5,1%,/
Cc1c(S(=O)(=O)c2ccccn2)c(N)n(Cc2ccccc2Cl)c1C,?,-16%,8%[57.1 µM],-5,-1%,4%
Cc1oc(-c2ccccc2)nc1CC(=O)Nc1ccc(S(=O)(=O)NC2CC2)cc1,/,/,/,-4,/,/
O=C(NC(=S)Nc1cnc2ccccc2c1)c1ccccc1,?,3%,8%,1,1%,-31%
O=C(Nc1ccc(C(=O)N2CCC(N3CCCC3)CC2)cc1)c1ccc(Br)o1,56µM*,11%,2%,1,-13%,/
O=C(CSc1ccc(-c2ccco2)nn1)c1ccccc1,28µM*,4%,-6%,3,3%,?
Cc1ccc(C)c(C(C)NC(=O)c2cccc(F)c2)c1 (stereo not given),/,/,/,-6,/,/
COc1cc(C=C2CN(C)C(=O)C2=O)ccc1O,/,17%,/,5,2%,/
O=C(c1ccccc1NS(=O)(=O)c1ccc([N+](=O)[O-])cc1[N+](=O)[O-])N1O[C@@H]2C=C[C@H]1C2,3.2µM*,29%,0%,4,-2%,/
CC(=O)N1N=C(c2cccc(NS(C)(=O)=O)c2)CC1c1cccs1 (stereo not given),12%[57.1 µM],-4%,2%[57.1 µM],-9,-2%,?
O=C(CCl)Nc1ccccc1Sc1ccc(Cl)cc1,8.9µM*,/,-9%,0,25%,1%
COc1ccccc1-c1csc(N2N=C(C)CC2c2cc(OC)c(OC)c(OC)c2)n1 (stereo not given),/,/,/,1,/,/
CC(C)c1nnc(NC(=O)c2nc(SCc3ccc(F)cc3)ncc2Cl)s1,22%,14%,1%,-2,-21%,/
CCCC(=O)N(C)c1ccc(/C=C2\C=Cc3ccccc32)cc1,20µM*,/,-7%,8,/,/
Cc1ccc(N2C(=O)C3C4C=CC(CNC(=S)N5CCN(c6cccc(C)c6)C(C)C5)(O4)C3C2=O)cc1 (stereo not given),16µM*,-3%,6%,-3,15%,?
CC(=O)Oc1ccc2c3c(c(=O)oc2c1)CCCC3,9%,2%,20%,-2,-6%,2%
C=C(CN(C)C)C(=O)c1cc(OC)c(OC)cc1OC,1.8µM*,12%,-9%,2,2%,/
